Assay outcomes from PubChem BioAssay.
ERa coact inh = blocks coactivator binding to human estrogen receptor alpha. TR-FRET ER-alpha LBD / SRC-1 peptide, estradiol-bound. inhibition, % at 25.6 µM. actives 1.7% (n = 86,000). P03372; in the data active = inhibition above about 50%
hDAT+cocaine = human DAT dopamine uptake with cocaine, either direction. LLC-PK1 hDAT cells, [14C]-dopamine uptake with cocaine IC80; actives deviate in either direction. B-score at 10 µM. actives 1.3% (n = 110,000);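 active = Z score or B-score, a plate-position-corrected score, falls beyond the plate's 99.7% confidence bounds, in either direction; inactive = both scores lie inside the 99.7% bounds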
Target sequence (Q01959 whole entry, looked up): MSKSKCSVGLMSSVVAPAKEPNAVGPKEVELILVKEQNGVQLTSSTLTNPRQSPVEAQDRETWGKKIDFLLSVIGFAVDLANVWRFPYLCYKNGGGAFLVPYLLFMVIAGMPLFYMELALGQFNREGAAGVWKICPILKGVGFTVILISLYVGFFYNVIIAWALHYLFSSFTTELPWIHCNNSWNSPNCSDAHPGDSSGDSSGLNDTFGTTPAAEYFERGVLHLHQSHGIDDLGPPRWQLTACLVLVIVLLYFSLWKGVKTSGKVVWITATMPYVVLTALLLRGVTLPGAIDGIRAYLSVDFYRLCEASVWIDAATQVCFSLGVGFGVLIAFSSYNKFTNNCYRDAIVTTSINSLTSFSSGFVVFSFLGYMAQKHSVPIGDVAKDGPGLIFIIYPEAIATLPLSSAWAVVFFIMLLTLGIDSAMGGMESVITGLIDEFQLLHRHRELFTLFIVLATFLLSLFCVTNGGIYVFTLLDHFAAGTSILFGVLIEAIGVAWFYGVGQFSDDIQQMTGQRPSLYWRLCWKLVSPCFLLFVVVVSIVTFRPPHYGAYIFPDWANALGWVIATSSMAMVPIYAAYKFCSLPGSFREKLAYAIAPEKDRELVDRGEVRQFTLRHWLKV
MT1-MMP txn act = MT1-MMP promoter transcription activation; HT1080 MT1-MMP promoter luciferase reporter, luminescence, overnight; stronger effect = higher value; activation factor at 10 µM; actives 0.16% (n = 86,000); AID 750;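 active = activation factor of at least 2 for MT1-MMP transcription at 10 µM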
ERa SRC1 pot = ER-alpha (human) coactivator binding potentiation. actives 1.3% (n = 86,000). TR-FRET ERalpha-LBD/SRC-Cy5 coactivator binding, 2 h; 100 = basal binding, no effect. P03372. coactivator binding (% of control), % at 25.6 µM; in the data active = activity above about 200%;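 also: binding measured in presence of low estradiol as agonist stimulus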
ERb SRC1 inh = blocks coactivator binding to human estrogen receptor beta; Q92731; TR-FRET ER-beta LBD / SRC1-Cy5 peptide binding; receptor agonist-loaded with 1 µM estradiol; inhibition, % at 25.6 µM; actives 1.3% (n = 86,000);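 active = compounds whose percent inhibition of the receptor-coactivator binding signal exceeds about 50% in the single-dose screen, limit read from the data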
Each line names hits and unclear results; the compound was inactive in the other large screens; [ ] = remark or other dose. Only some compounds are listed: those with a hit (about 3.8% of all), similar ones and a draw of the others.

Cc1cc(C)nc(-n2nc(C)cc2NC(=O)CNCc2ccccc2)n1	ERb SRC1 inh 90.5[fluorescence artefact?]
CC1=CC(C)C2(CO)COC(c3ccccc3O)C1C2C (stereo not drawn)	none
CC(C)(C)OC(=O)N1CCC(C(N)=O)CC1	none
Cc1ccc(NC(=O)CSc2nnc(Cn3c(=O)sc4ccccc43)n2C)cc1Cl	ERa SRC1 pot 360 (no result: hDAT+cocaine)
O=c1c2ccccc2oc2cc(C#CC3(O)CCCCC3)ccc12	hDAT+cocaine 2.2 (no result: ERa coact inh, MT1-MMP txn act, ERa SRC1 pot, ERb SRC1 inh)
Cc1nc(SCC(=O)NCc2ccco2)c2c3c(sc2n1)CCCC3	none
CCOC(=O)CNC(=O)CSc1ncnc2c1cnn2-c1ccc(Cl)cc1	ERa SRC1 pot 206
CCCn1c(C)cc(=O)c2cc(NC(=O)c3cnccn3)ccc21	ERa SRC1 pot 226[fluorescence artefact?]
CCOC(=O)C1CCN(C(=O)CCCN2C(=O)c3ccccc3C2=O)CC1	none
COc1ccc(-c2nc3cc(NC(=O)Cc4ccc(OC)c(OC)c4)ccc3o2)cc1	ERa SRC1 pot 273.2[fluorescence artefact?]
O=C(COc1ccc(F)cc1)N1CCC(c2ccccc2)C1 (stereo not drawn)	MT1-MMP txn act 2.1
CCNc1ccc(Br)cc(C(=O)/C=C/c2ccc(Cl)cc2Cl)c1=O	ERa coact inh 85[fluorescence artefact?], ERb SRC1 inh 76[fluorescence artefact?]
COc1ccc(CCNC(=O)c2cccnc2)cc1OC	none
Cc1cc(NC(=O)CSc2nc3c(c(=O)n2CCc2ccccc2)SC(C)C3)no1 (stereo not drawn)	ERa coact inh 79
COC(=O)/C(=C\C(=O)c1ccccc1)Nc1cccc(C(F)(F)F)c1	none (no result: ERa coact inh, MT1-MMP txn act, ERa SRC1 pot, ERb SRC1 inh)
COCCN(C(=O)CNC(=O)c1ccco1)C(C(=O)NC1CCCCC1)c1cccs1 (stereo not drawn)	none
Cc1cc(NC(=O)c2ccc(S(=O)(=O)N3CCCC3)cc2)nc2c1c(=O)oc1ccccc12	none (no result: MT1-MMP txn act)
Cc1ccc(N2CCN(C(=O)c3ccccc3NC(=O)C3CC=CCC3C(=O)O)CC2)cc1 (stereo not drawn)	none (no result: ERa coact inh, MT1-MMP txn act, ERa SRC1 pot, ERb SRC1 inh)
Cn1c(C(=O)Nc2ccc3c(c2)OCCO3)cc2sccc21	hDAT+cocaine 2.2
COc1ccc(CCn2c(SCC(=O)Nc3cc(C)on3)nc3ccccc3c2=O)cc1OC	none (no result: hDAT+cocaine)
CCC(=O)NC(Nc1ncc(C)s1)(C(=O)OC)C(F)(F)F (stereo not drawn)	none
Cc1cc2ccccc2n1CCNC(=O)Cc1ccccc1	none (no result: MT1-MMP txn act)
COCCN(C(=O)Cc1cccs1)C(C(=O)NCc1ccc(OC)cc1)c1ccccc1 (stereo not drawn)	none (no result: ERa coact inh, MT1-MMP txn act, ERa SRC1 pot, ERb SRC1 inh)
O=C(NCCO[N+](=O)[O-])c1cccnc1	none (no result: ERa coact inh, MT1-MMP txn act, ERa SRC1 pot, ERb SRC1 inh)
COc1ccc(CC(=O)Nc2cccc(-c3nnc(-c4ccccc4)o3)c2)cc1OC	hDAT+cocaine 2.73
Cc1c(C(=O)Nc2ccc(Cl)cn2)oc2ccccc12	MT1-MMP txn act 2.1
CC(C)=C1C(=O)C(c2ccccc2)=C2CN3C(=O)N(CCc4ccccc4)C(=O)[C@]3(C)[C@H]21	none (no result: ERa coact inh, hDAT+cocaine, ERa SRC1 pot, ERb SRC1 inh)
Cc1nnc(NC(=O)CSc2nc3c(c(=O)n2CCc2ccccc2)SC(C)C3)s1 (stereo not drawn)	ERa coact inh 69
COc1ccc(NC(=O)CN2CCC(C)CC2)c([N+](=O)[O-])c1	none (no result: ERa coact inh, MT1-MMP txn act, ERa SRC1 pot, ERb SRC1 inh)
Cc1cc(C)c(NC(=O)c2cc3c(nc4sccn43)s2)c(C)c1	ERa coact inh 86[fluorescence artefact?], ERb SRC1 inh 55[fluorescence artefact?]
CSC1=N/C(=C\c2ccccc2F)C(=O)S1	none (no result: hDAT+cocaine)
Cn1ccnc1SCc1cn2cc(Br)ccc2n1	hDAT+cocaine -8.74 (no result: MT1-MMP txn act)
CC(O)[C@H]1CNC(=O)C(=O)N1CC(C)(C)C (stereo partly drawn)	none (no result: ERa coact inh, MT1-MMP txn act, ERa SRC1 pot, ERb SRC1 inh)
c1coc(C2Nc3cccc4cccc(c34)N2)c1	ERa coact inh 74[fluorescence artefact?], ERb SRC1 inh 78[fluorescence artefact?]
CCCc1cc(=O)oc2cc(OCC(=O)N3CCc4ccccc43)ccc12	ERa SRC1 pot 335.0[fluorescence artefact?]
COc1ccc(CCN2CC(C#N)=C3c4cc(OC)c(OC)cc4CCN3C2)cc1OC	hDAT+cocaine 3.4
COC(=O)c1ccc(C(NC(=O)OCc2ccccc2)/C(C)=C/[C@@H](C)C(=O)NCc2cc(F)cc(F)c2)cc1 (stereo partly drawn)	none (no result: ERa coact inh, hDAT+cocaine, ERa SRC1 pot, ERb SRC1 inh)
COC(=O)c1ccc(-c2ccco2)n1Cc1nc(-c2ccc(OC)c(OC)c2)oc1C	ERa coact inh 70[fluorescence artefact?], ERb SRC1 inh 67[fluorescence artefact?]
Cc1ccccc1Nc1nc(N)nc(CSc2nc3ccccc3c(=O)n2C)n1	ERa coact inh 78
CCNc1nc(NC(C)C)nc(OCCOC(=O)Nc2ccccc2)n1	hDAT+cocaine 3.6
COc1ccc(CC(=O)Nc2cccc(-c3nnc(-c4cccc(C)c4)o3)c2)cc1OC	hDAT+cocaine 3.08
